Test results reported in the supplement of paper PMC10849652.
The full data set covers some 7,900 targets. This sample favours those with a hit. About 0.6% of all pairs of compound and target were hits.

compound: CCN(CCCOc1ccc2c(Nc3cc(CC(=O)Nc4cccc(F)c4)[nH]n3)ncnc2c1)CCOP(=O)(O)O [barasertib]; test: log2 fold change, soluble protein after heating vs DMSO (PISA); higher = thermal stabilisation; K562 cells, 10 uM, 30 min; active = over 0.2 and 3.5 SD of the protein, either way, in both replicates (recomputed)
In short: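 Soluble protein was defined as the supernatant after 21,000xg for 90 min. It came from K562 cells at 2×10^6 cells/mL given 10 μM compound for 30 min, heated in aliquots for 3 min across 48°C-58°C, pooled, and extracted in PBS with 0.5% NP-40 at 4°C, and was quantified by TMTpro 16plex LC-MS/MS with equalised channel sums. Thermal stability against control samples, from duplicates, is reported as log2 fold change.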

Chain of UniProt Q5SW96 (Q5SW96 whole entry, looked up): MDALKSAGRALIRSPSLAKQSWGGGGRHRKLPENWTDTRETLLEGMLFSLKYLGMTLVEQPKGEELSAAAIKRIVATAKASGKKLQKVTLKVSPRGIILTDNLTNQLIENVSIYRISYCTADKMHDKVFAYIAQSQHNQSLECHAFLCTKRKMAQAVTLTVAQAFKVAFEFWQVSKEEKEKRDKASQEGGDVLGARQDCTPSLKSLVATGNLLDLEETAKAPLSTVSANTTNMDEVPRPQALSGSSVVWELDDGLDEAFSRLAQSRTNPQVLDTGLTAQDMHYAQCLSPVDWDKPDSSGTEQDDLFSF
Chain of UniProt O00214 (O00214 whole entry, looked up): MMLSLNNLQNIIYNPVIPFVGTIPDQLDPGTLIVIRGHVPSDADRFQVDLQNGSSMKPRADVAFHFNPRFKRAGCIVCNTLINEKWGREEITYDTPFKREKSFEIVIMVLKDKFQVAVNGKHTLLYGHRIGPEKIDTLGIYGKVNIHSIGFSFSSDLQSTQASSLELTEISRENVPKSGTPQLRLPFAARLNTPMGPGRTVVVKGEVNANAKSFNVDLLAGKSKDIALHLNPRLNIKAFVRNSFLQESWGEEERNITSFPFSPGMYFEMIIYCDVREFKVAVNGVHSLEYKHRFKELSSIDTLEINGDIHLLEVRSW
Chain of UniProt O60291 (O60291 whole entry, looked up): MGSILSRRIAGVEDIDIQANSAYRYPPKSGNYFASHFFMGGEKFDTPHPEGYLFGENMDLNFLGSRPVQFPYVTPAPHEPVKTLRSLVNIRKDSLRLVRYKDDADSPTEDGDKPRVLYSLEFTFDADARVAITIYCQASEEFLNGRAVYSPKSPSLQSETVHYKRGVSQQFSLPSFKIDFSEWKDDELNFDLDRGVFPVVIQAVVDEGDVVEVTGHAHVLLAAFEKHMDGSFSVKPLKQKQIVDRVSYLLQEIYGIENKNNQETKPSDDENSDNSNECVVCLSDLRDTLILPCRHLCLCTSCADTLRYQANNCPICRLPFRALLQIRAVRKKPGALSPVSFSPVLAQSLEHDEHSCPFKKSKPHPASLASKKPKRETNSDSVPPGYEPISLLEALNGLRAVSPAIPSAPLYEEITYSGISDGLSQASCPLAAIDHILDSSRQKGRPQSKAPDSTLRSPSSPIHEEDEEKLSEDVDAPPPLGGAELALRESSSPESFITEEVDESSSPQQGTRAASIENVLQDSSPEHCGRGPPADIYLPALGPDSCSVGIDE
Chain of UniProt P13473 (P13473 whole entry, looked up): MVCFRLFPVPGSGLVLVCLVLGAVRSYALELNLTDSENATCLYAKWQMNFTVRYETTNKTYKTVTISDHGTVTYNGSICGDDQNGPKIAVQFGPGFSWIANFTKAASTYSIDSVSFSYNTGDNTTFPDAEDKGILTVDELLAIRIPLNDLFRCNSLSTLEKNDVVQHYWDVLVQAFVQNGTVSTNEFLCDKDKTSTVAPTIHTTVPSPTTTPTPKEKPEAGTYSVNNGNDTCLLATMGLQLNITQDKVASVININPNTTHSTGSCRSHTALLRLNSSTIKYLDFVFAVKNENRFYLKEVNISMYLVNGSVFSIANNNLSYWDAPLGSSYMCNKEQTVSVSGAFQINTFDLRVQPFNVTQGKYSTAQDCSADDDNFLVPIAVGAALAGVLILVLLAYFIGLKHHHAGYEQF
Chain of UniProt O95279 (O95279 whole entry, looked up): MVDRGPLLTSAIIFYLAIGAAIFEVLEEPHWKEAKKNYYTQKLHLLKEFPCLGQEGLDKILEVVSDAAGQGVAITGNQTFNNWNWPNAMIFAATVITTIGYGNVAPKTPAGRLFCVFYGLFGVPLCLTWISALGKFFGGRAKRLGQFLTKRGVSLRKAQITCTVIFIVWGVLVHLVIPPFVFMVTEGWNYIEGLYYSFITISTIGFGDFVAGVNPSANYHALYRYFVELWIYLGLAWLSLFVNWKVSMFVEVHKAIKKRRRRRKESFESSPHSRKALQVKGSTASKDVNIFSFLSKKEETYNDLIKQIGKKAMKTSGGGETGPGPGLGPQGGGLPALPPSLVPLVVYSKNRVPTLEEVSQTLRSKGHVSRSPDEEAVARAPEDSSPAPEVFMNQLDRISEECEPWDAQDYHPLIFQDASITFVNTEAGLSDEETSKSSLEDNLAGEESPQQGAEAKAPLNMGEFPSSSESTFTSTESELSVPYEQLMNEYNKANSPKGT
Chain of UniProt P43361 (P43361 whole entry, looked up): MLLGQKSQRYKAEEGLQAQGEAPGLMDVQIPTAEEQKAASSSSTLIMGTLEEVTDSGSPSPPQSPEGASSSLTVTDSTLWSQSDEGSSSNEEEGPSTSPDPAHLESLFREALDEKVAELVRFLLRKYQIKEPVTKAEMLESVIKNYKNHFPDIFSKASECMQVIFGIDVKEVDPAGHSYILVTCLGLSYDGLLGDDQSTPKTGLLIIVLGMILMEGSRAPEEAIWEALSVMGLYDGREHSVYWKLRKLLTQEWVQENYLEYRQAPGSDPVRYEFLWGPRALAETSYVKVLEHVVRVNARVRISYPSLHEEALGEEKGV
Chain of UniProt Q8NHS3 (Q8NHS3 whole entry, looked up): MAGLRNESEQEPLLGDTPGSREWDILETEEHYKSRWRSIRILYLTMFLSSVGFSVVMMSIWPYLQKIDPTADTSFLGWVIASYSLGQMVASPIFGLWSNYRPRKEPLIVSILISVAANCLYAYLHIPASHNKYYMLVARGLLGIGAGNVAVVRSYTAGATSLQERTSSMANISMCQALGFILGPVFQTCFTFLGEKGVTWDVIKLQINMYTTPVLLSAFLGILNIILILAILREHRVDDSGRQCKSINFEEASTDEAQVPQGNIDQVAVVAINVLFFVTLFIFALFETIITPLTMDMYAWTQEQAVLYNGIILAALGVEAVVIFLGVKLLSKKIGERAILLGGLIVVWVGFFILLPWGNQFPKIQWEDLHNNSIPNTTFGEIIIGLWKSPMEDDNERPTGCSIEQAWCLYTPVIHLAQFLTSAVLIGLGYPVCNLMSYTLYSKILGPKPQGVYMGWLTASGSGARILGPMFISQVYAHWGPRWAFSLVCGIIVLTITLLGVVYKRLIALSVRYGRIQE
Chain of UniProt Q9Y573 (Q9Y573 whole entry, looked up): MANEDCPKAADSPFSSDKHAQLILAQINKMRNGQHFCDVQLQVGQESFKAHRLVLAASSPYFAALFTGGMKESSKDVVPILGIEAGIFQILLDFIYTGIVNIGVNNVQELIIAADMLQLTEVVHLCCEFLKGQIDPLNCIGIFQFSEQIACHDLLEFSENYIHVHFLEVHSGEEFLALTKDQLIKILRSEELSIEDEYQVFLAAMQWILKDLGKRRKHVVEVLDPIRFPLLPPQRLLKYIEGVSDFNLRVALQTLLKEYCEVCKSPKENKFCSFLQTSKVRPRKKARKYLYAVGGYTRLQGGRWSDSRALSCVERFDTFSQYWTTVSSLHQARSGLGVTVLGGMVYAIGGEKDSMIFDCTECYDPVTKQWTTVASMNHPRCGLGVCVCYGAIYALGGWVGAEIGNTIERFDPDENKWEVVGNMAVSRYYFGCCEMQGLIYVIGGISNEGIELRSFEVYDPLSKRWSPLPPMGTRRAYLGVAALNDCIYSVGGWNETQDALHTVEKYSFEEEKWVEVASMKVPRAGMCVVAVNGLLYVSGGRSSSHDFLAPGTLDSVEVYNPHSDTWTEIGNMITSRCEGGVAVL
Chain of UniProt A4D2B0 (A4D2B0 whole entry, looked up): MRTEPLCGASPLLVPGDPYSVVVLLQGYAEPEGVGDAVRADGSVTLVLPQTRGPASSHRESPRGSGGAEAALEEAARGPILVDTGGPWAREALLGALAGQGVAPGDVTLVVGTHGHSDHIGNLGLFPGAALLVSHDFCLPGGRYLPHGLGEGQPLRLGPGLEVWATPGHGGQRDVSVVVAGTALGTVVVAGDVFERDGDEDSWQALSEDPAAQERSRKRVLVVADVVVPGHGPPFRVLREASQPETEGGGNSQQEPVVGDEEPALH
Chain of UniProt Q9BQD3 (Q9BQD3 whole entry, looked up): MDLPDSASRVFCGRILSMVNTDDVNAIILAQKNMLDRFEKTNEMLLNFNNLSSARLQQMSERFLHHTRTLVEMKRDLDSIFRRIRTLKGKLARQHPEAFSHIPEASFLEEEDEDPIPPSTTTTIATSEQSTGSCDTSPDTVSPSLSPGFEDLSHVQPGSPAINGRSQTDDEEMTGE
Chain of UniProt Q14680 (Q14680 whole entry, looked up): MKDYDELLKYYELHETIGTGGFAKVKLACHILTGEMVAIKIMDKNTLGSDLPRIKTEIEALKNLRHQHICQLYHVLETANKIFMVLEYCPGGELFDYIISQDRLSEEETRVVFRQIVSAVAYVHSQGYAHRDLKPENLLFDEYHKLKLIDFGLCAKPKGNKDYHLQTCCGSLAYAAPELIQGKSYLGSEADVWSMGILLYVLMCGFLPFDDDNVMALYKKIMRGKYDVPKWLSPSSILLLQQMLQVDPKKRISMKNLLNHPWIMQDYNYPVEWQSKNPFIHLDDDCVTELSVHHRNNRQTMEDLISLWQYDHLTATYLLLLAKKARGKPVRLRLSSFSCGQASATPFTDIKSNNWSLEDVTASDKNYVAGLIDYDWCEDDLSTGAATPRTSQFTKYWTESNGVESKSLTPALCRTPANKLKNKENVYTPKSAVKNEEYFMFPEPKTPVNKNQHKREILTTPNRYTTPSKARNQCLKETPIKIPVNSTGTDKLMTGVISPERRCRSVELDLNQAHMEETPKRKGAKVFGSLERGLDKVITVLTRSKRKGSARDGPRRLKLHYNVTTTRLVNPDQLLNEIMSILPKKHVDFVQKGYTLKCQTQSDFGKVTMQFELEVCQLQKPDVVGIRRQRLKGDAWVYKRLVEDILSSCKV
Chain of UniProt Q86VI4 (Q86VI4 whole entry, looked up): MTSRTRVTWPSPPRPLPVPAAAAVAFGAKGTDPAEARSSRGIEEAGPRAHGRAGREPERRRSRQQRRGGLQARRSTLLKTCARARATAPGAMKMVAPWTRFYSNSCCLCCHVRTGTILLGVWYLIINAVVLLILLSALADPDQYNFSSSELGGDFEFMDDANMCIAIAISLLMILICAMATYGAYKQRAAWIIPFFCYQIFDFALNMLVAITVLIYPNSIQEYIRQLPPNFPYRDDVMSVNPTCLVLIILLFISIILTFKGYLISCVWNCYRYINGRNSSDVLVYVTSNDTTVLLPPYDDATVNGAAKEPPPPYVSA

log2 fold change, inactive:
IPP (UniProt Q9Y573) -0.139
MARCHF3 (UniProt Q86UD3) 0.025
MGRN1 isoform 2 (UniProt O60291) 0
MFSD8 (UniProt Q8NHS3) -0.062
MELK (UniProt Q14680) 0.048
LGALS8 isoform 2 (UniProt O00214) 0.13
MAGEA8 (UniProt P43361) -0.123
LAMP2 isoform 2 (UniProt P13473) 0
MFAP3 (UniProt P55082) 0.05
LDLRAP1 (UniProt Q5SW96) 0.146
MBLAC1 (UniProt A4D2B0) -0.016
LAPTM4B (UniProt Q86VI4) 0.002
KXD1 (UniProt Q9BQD3) -0.021
LOX (UniProt P28300) -0.129
MCOLN3 (UniProt Q8TDD5) -0.171
MAP4K2 (UniProt Q12851) 0.218
ILF3 (UniProt Q12906) -0.241
KCNK5 (UniProt O95279) 0.097
